Measured values: publication PMC7862700, “An all-to-all approach to the identification of sequence-specific readers for epigenetic DNA modifications on cytosine”

Tests used:
Assay in all cases: DAPPL (digital affinity profiling via proximity ligation, sequencing); 10 mM Tris-HCl pH 7.5, 50 mM NaCl, 1 mM DTT, 4% glycerol, room temperature, 30 min; GST-TFs on glutathione beads, 16-mer random dsDNA library, 0.1% formaldehyde crosslink after washing; high values mean tight binding
FEV = molecular target: T1, FEV (Homo sapiens, UniProt Q99581 1-238); settings: protein: recombinant; tags: N-terminal GST; dsDNA, one strand shown
T1 sequence: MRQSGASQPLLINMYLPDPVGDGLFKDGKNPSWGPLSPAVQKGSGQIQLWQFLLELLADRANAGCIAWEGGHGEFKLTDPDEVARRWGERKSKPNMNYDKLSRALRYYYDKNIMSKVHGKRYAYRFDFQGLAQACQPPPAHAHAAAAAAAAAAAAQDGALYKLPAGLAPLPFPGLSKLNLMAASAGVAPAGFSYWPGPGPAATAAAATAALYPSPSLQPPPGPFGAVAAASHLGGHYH
Procedure, shortened: (§1)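 Human transcription factors were made in yeast as GST fusions, captured on glutathione beads and barcoded with DNA. With a tag-only sample included, the pool was incubated with 200 nmole of a random double-stranded 16-mer DNA library in Tris/NaCl/DTT/glycerol buffer at room temperature for 30 min, then crosslinked with 0.1% formaldehyde after washing, ligated by proximity, amplified and sequenced. For binding signal, each hexamer's read frequency for a factor is divided by its frequency for the tag-only sample.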

ETV5 = ETV5 (Homo sapiens, UniProt P41161 1-510); settings: protein: recombinant; tags: N-terminal GST; dsDNA, one strand shown
Procedure, shortened: as §1

HSF1 = HSF1 (Homo sapiens, UniProt Q00613 1-529); settings: protein: recombinant; tags: N-terminal GST; chain copies: 3; dsDNA, one strand shown
Procedure, shortened: as §1

SPIC = molecular target: T2, SPIC (Homo sapiens, UniProt Q8N5J4 1-248); settings: protein: recombinant; tags: N-terminal GST; dsDNA, one strand shown
T2 sequence: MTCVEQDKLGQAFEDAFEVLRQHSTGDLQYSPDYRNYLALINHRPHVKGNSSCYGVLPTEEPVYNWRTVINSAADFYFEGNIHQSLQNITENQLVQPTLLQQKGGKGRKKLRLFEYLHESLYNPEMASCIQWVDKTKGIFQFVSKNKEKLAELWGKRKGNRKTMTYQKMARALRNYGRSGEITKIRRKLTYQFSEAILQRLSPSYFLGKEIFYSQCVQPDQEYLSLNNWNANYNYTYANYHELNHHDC
Procedure, shortened: as §1

ELF4 = ELF4 (Homo sapiens, UniProt Q99607 1-663); settings: protein: recombinant; tags: N-terminal GST; dsDNA, one strand shown
Procedure, shortened: as §1

ELK4 = molecular target: T3, ELK4 (Homo sapiens, UniProt P28324-2 1-405); settings: protein: recombinant; tags: N-terminal GST; dsDNA, one strand shown
T3 sequence: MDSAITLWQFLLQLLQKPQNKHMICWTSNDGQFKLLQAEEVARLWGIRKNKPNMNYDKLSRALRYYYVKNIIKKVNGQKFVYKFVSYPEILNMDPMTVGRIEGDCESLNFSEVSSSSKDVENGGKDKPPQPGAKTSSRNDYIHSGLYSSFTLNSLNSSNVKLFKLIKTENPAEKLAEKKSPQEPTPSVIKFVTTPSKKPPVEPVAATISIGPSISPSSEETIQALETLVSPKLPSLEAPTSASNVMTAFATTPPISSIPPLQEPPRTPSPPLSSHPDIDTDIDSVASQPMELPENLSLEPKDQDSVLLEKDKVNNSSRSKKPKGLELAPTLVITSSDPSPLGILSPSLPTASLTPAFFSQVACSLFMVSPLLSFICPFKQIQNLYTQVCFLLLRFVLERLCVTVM
Procedure, shortened: as §1

ETV2 = molecular target: T4, ETV2 (Homo sapiens, UniProt O00321 1-342); settings: protein: recombinant; tags: N-terminal GST; dsDNA, one strand shown
T4 sequence: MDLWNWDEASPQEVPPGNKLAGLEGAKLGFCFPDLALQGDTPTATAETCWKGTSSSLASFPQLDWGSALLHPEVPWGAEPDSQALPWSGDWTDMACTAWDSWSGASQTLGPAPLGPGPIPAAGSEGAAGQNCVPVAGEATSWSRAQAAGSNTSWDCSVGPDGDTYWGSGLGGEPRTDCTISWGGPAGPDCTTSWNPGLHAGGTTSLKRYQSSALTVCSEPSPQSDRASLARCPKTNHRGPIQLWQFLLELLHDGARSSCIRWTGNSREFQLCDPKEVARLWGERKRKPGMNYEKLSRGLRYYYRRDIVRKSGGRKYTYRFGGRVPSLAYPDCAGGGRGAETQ
Procedure, shortened: as §1

ELF3 = molecular target: T5, ELF3 (Homo sapiens, UniProt P78545 1-371); settings: protein: recombinant; tags: N-terminal GST; dsDNA, one strand shown
T5 sequence: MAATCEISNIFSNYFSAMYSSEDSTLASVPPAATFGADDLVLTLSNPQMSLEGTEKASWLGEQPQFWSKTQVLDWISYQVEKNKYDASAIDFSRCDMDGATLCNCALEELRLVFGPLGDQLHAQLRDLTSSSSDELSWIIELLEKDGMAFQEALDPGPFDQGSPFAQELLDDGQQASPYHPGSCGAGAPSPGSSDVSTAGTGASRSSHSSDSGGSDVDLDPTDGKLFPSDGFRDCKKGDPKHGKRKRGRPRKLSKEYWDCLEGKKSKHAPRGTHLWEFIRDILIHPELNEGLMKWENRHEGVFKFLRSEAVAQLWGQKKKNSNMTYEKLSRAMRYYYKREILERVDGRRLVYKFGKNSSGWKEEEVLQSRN
Procedure, shortened: as §1

CRX = CRX (Homo sapiens, UniProt O43186 1-299); settings: protein: recombinant; tags: N-terminal GST; dsDNA, one strand shown
Procedure, shortened: as §1

ETV1 = ETV1 (Homo sapiens, UniProt P50549 1-477); settings: protein: recombinant; tags: N-terminal GST; dsDNA, one strand shown
Procedure, shortened: as §1

ERF = molecular target: T6, ERF (Homo sapiens, UniProt P50548 1-548); settings: protein: recombinant; tags: N-terminal GST; dsDNA, one strand shown
T6 sequence: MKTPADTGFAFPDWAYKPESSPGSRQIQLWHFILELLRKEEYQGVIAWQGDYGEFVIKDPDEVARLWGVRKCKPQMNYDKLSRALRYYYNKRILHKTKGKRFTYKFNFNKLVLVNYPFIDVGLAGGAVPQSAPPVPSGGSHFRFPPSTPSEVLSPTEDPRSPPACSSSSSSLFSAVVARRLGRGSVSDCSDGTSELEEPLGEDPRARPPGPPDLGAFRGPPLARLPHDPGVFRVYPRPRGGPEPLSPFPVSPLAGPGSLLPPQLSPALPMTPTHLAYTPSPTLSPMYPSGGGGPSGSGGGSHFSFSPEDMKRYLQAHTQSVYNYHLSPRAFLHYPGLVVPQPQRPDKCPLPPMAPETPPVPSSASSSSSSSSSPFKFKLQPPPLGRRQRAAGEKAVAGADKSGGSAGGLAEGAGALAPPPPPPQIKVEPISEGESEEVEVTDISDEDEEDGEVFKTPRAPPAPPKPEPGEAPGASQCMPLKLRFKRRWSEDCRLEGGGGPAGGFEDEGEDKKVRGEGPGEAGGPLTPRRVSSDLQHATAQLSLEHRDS
Procedure, shortened: as §1

ETV3L = molecular target: T7, ETV3L (Homo sapiens, UniProt Q6ZN32 1-361); settings: protein: recombinant; tags: N-terminal GST; dsDNA, one strand shown
T7 sequence: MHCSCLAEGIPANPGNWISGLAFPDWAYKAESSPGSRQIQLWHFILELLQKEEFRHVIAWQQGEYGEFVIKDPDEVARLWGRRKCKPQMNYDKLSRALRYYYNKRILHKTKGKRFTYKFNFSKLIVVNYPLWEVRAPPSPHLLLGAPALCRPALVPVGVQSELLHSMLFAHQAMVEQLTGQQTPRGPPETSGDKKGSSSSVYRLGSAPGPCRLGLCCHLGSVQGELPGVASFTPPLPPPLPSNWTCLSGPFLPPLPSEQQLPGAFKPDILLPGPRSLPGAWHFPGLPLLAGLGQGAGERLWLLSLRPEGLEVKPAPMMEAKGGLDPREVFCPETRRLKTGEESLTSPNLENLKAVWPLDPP
Procedure, shortened: as §1

ETS2 = molecular target: T8, ETS2 (Homo sapiens, UniProt P15036 1-469); settings: protein: recombinant; tags: N-terminal GST; dsDNA, one strand shown
T8 sequence: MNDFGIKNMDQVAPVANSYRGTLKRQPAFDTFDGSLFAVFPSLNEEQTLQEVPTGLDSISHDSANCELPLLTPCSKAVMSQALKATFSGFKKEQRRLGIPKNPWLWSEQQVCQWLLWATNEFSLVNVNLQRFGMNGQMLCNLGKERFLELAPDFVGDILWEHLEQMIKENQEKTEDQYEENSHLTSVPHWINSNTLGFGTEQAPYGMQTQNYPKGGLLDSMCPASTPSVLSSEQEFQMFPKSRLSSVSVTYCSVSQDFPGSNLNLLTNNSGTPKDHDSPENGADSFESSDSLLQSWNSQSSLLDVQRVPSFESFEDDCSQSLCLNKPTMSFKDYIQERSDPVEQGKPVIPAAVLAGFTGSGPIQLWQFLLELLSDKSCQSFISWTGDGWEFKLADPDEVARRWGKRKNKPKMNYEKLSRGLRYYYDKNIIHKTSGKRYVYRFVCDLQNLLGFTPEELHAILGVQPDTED
Procedure, shortened: as §1

SPDEF = molecular target: T9, SPDEF (Homo sapiens, UniProt O95238 1-335); settings: protein: recombinant; tags: N-terminal GST; dsDNA, one strand shown
T9 sequence: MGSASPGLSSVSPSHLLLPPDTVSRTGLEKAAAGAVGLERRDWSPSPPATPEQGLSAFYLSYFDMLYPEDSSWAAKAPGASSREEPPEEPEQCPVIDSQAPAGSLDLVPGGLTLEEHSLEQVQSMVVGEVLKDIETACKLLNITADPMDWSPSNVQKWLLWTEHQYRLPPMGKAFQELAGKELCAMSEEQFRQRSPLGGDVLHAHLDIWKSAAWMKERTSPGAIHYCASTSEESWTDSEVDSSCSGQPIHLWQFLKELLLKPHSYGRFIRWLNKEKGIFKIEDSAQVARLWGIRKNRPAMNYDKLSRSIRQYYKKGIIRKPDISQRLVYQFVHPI
Procedure, shortened: as §1

ETV7 = molecular target: T10, ETV7 (Homo sapiens, UniProt Q9Y603 1-341); settings: protein: recombinant; tags: N-terminal GST; dsDNA, one strand shown
T10 sequence: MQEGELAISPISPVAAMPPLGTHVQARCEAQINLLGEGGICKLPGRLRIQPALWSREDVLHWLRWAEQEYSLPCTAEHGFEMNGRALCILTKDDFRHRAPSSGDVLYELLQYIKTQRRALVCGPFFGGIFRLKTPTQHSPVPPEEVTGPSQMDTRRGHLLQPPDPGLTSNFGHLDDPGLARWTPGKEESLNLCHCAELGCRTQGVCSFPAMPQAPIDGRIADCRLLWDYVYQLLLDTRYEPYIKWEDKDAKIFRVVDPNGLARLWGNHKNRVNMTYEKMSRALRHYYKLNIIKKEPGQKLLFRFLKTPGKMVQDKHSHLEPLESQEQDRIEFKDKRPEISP
Procedure, shortened: as §1

ELF5 = molecular target: T11, ELF5 (Homo sapiens, UniProt Q9UKW6-2 1-255); settings: protein: recombinant; tags: N-terminal GST; dsDNA, one strand shown
T11 sequence: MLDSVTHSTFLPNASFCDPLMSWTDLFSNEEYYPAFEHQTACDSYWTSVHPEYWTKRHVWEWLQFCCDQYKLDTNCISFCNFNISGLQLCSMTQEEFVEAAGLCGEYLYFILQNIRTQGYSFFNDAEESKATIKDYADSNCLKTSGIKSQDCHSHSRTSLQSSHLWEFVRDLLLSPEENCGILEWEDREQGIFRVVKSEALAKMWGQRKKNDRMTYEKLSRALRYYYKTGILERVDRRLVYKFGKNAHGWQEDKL
Procedure, shortened: as §1

ETV3 = molecular target: T12, ETV3 (Homo sapiens, UniProt P41162-2 1-143); settings: protein: recombinant; tags: N-terminal GST; dsDNA, one strand shown
T12 sequence: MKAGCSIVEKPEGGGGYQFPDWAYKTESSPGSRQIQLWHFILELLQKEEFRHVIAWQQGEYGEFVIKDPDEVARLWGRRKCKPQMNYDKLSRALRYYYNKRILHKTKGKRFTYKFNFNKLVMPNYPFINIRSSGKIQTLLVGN
Procedure, shortened: as §1

ETV6 = ETV6 (Homo sapiens, UniProt P41212 1-452); settings: protein: recombinant; tags: N-terminal GST; dsDNA, one strand shown
Procedure, shortened: as §1

Chain of CRX (O43186 whole entry): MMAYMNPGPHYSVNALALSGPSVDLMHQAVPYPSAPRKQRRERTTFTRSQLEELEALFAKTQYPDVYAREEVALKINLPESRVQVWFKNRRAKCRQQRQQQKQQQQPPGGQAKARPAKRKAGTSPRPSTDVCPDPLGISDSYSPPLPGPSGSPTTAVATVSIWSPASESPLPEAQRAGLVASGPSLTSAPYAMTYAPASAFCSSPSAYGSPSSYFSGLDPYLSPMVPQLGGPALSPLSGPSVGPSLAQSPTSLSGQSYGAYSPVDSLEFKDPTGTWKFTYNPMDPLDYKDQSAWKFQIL
Chain of ETV5 (P41161 whole entry): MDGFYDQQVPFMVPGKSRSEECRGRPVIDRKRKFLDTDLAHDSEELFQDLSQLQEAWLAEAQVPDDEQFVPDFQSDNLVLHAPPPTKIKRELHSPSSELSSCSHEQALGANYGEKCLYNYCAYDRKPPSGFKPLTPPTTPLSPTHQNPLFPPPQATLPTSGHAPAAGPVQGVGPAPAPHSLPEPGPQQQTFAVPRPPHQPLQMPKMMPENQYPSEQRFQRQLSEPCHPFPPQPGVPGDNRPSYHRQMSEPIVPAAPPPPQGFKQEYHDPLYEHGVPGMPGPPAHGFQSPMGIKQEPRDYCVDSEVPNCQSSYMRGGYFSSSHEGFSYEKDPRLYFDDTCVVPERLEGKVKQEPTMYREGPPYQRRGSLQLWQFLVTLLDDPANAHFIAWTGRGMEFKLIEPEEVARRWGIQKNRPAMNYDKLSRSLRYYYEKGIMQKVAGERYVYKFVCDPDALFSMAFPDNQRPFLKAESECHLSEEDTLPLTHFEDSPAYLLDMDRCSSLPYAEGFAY
Chain of ETV1 (P50549 whole entry): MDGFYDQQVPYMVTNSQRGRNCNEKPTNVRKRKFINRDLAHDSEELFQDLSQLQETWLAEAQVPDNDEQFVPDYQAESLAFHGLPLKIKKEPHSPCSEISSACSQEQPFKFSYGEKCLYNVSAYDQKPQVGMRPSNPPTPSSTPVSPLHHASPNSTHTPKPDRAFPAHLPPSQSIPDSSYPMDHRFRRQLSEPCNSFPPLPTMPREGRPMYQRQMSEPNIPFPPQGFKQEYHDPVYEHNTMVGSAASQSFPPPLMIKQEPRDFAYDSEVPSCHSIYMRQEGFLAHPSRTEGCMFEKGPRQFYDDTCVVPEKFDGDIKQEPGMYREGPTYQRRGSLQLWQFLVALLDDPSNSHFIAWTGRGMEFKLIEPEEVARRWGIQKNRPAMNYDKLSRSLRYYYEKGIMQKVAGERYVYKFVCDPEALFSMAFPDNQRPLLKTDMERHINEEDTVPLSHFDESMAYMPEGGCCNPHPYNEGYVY
Chain of ETV6 (P41212 whole entry): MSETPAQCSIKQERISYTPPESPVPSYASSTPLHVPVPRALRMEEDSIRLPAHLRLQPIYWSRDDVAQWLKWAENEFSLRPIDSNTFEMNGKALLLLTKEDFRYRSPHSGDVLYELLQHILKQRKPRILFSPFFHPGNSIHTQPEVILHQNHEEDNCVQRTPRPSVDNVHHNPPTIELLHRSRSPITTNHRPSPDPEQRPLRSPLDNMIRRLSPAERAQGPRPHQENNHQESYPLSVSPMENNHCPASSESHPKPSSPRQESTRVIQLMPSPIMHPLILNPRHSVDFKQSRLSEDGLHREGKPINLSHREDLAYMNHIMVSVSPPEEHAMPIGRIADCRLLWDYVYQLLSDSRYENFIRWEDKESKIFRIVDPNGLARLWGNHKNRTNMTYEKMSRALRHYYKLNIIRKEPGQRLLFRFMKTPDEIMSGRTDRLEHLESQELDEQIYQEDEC
Chain of ELF4 (Q99607 whole entry): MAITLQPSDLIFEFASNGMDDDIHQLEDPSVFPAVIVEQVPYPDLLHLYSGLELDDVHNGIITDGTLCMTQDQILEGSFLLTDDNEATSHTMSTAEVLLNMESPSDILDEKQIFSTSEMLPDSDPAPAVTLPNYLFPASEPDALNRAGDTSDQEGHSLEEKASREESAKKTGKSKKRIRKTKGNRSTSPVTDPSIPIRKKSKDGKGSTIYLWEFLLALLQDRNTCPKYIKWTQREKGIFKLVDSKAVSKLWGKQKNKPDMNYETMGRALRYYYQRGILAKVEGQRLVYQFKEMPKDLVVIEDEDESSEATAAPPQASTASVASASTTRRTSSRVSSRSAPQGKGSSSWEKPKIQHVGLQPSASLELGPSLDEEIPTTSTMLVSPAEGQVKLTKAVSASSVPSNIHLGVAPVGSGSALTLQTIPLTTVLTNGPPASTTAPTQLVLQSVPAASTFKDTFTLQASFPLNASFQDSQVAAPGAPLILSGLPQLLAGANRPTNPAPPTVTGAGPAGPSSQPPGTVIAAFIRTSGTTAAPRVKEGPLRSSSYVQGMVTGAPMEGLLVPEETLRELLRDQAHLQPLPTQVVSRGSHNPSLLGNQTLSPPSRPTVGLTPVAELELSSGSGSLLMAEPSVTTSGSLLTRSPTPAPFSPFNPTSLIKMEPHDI
Chain of HSF1 (Q00613 whole entry): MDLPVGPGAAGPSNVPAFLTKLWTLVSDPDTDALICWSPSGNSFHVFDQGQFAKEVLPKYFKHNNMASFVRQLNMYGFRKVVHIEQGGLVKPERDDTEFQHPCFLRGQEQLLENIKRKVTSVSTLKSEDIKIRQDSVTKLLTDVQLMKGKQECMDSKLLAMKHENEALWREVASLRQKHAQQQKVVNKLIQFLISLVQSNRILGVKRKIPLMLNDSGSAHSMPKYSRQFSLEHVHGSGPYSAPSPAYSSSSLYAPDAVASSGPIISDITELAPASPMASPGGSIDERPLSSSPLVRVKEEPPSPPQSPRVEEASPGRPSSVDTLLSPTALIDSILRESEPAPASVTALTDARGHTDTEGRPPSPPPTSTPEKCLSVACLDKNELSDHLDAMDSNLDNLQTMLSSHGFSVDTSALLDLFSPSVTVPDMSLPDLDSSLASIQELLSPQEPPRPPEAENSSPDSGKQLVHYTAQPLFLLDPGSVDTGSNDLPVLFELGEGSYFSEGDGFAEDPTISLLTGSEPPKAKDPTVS

Question: Which results are given for TAAACT?
Answer: binding signal (FEV): 1.11 fold enrichment (6-mer frequency, TF over GST control); binding signal (ETV5): 1.23 fold enrichment (6-mer frequency, TF over GST control); binding signal (HSF1): 1.3 fold enrichment (6-mer frequency, TF over GST control); binding signal (SPIC): 1.12 fold enrichment (6-mer frequency, TF over GST control); binding signal (ELF4): 1.23 fold enrichment (6-mer frequency, TF over GST control); binding signal (ELK4): 1.11 fold enrichment (6-mer frequency, TF over GST control); binding signal (ETV2): 1.27 fold enrichment (6-mer frequency, TF over GST control); binding signal (ELF3): 1.04 fold enrichment (6-mer frequency, TF over GST control); binding signal (CRX): 1.72 fold enrichment (6-mer frequency, TF over GST control); binding signal (ETV1): 1.2 fold enrichment (6-mer frequency, TF over GST control); binding signal (ERF): 1.35 fold enrichment (6-mer frequency, TF over GST control); binding signal (ETV3L): 1.17 fold enrichment (6-mer frequency, TF over GST control); binding signal (ETS2): 1.18 fold enrichment (6-mer frequency, TF over GST control); binding signal (SPDEF): 1.01 fold enrichment (6-mer frequency, TF over GST control); binding signal (ETV7): 1.04 fold enrichment (6-mer frequency, TF over GST control); binding signal (ELF5): 1.16 fold enrichment (6-mer frequency, TF over GST control); binding signal (ETV3): 1.15 fold enrichment (6-mer frequency, TF over GST control); binding signal (ETV6): 1.13 fold enrichment (6-mer frequency, TF over GST control)
